Assay outcomes from PubChem BioAssay.
Ba CapD inh = blocks the Bacillus anthracis CapD enzyme | purified CapD enzyme, fluorescence intensity read-out; stronger effect = lower value | z-score (concentration not given with the values) | hit rate 0.23% among 140,000; in the data active means z-score mostly below about -2.9, no sharp cut-off; inactive means mostly above about -1.9
An asterisk follows results filed as active; ! = not confirmed by another sample. This excerpt belongs to a sample that is enriched for hits.

SMILES	Ba CapD inh
CSC1=N/C(=C/c2cccs2)C(=O)N1	-4*
CCN1C(=O)/C(=C\c2ccc(OC)cc2)C(C(=O)OC)=C1C	-4.86*
Cc1ccc(-c2cc(C(N)=O)on2)cc1	-5.67*
COc1ccc2cc(C(=O)Nc3ccc(OC)c(OC)c3)c(=Nc3ccc(C(=O)O)cc3)oc2c1	-3.42*
CCOC(=O)c1c(CN2CCN(CC#N)CC2)n(Cc2ccccc2)c2cc(Br)c(O)cc12	-0.13
O=c1[nH]c2ccncc2cc1-c1ccnc(-c2ccccn2)n1	41.8
Cn1cncc1S(=O)(=O)/C(C#N)=N/Nc1ccc(OC(F)(F)F)cc1	-2.7
CC(=O)Nc1ccc(/C=C(\C#N)c2ccc(C)cc2)cc1	0.26
Cc1cc(/C=C2\C(=O)NC(=S)N(c3ccccc3F)C2=O)c(C)n1-c1cc(C(=O)O)cc(C(=O)O)c1	-9.12*
Cc1ccc(NC(=O)CSC2=C(C#N)C(c3ccc([N+](=O)[O-])cc3)CC(=O)N2)c(C)c1 (stereo not drawn)	-1.03
O=C1NC(=S)N(c2ccccc2)C(=O)/C1=C\c1ccoc1	-5.73*
O=C1/C(=C/c2ccccc2)CCCc2ccccc21	-0.17
COC(=O)C1Sc2[nH]c(=O)sc2C(c2ccc(Cl)cc2)C1C(=O)OC (stereo not drawn)	0.1
O=C(O)c1ccc(Br)o1	-1.11
c1ccc(Nc2c(-c3ccsc3)nc3cnccn23)cc1	4.85
O=C(O)c1ccc2[nH]c3c(c2c1)CSCC3	-7.41*
CC(CCCC(C)(C)O)CC1OCC(C)O1 (stereo not drawn)	-0.07
COc1ccccc1N1CCN(C(=O)c2cnn3c(C)c(Cc4ccccc4Br)c(C)nc23)CC1	-0.32
CCCCCC#CCCOC(=O)NNC(=O)/C=C/c1ccc(F)cc1Cl	9.19
CC(C)c1ccccc1NC(=O)C1CCCCC1	0.275
CC1CCc2nc3ccccc3c(C(=O)O)c2C1 (stereo not drawn)	-0.01
CC(=O)N/C(=C/c1ccc(Br)cc1)C(=O)O	-1.19
N#Cc1c2c(c(NCCc3ccccc3)n3c1nc1ccccc13)CCC2	-0.05
CCCCSC1=C(C#N)C(c2sccc2C)C(C(C)=O)=C(C)N1 (stereo not drawn)	0.97
COc1ccc(C2=NN3C(C(=O)c4ccc(Br)cc4)Oc4ccccc4C3C2)cc1 (stereo not drawn)	0.22
SMILES	Ba CapD inh
Cn1c(=O)c(=O)n(C)c2cc(S(=O)(=O)CCC(=O)NCc3ccccc3)ccc21	5.29
CN(C)c1ccc(C=C(C#N)C#N)cc1	-0.06
COc1ccc(-c2nnc(SCC(=O)OC(C)C)o2)cc1	0.345
CNC(=O)c1cn(-c2ccccc2)c(=O)c2ccccc12	4.76
NC(=O)c1ccccc1NC(=O)c1c(Cl)nc2sccn12	0.66
Cc1ccc(C)n1-c1ccc(C(=O)O)cc1O	-8.96*
COc1cc(C(=O)NNC(=O)c2ccccc2COC(=O)c2ccccc2)nc2ccccc12	30.3
Cc1cccc(C)c1NC(=S)SCC(N)=O	-0.255
Cc1nn(C)cc1C(=O)NC(=O)NN(C)c1ncc(C(F)(F)F)cc1Cl	-0.28
COc1ccc(Nc2nc3nonc3nc2Nc2ccc(OC)cc2)cc1	-0.875
CCc1ccc(C2=CC(=O)C=CC2=O)cc1	-0.415
COc1cc(/C=C2/SC(=S)N(CC(=O)O)C2=O)cc(OC)c1OC	-1.47
CCN(CC)c1ccc(C(=O)NNC(=O)NCCNc2ccc([N+](=O)[O-])cn2)cc1	9.88
Cc1[nH]c2c(N(Cc3cccc(Cl)c3)C(=O)c3ccccc3)cccc2c1C	-0.44
CC(C)C(C(=O)O)N1C(=O)/C(=C/c2ccccc2)SC1=S (stereo not drawn)	-2.12
COC(=O)/C(C#N)=C1\NC(C)=NC(SC)=C1C#N	-0.865
O=C(O)C1Sc2[nH]c(=O)sc2C2c3ccc(O)cc3OC(=O)C12 (stereo not drawn)	-8.79*
COc1cc(OC)nc(Oc2cccc(F)c2C(=O)O)n1	-0.58
N#C/C(=C\c1cccc(Cl)c1)C(=O)C1CC1	0.495
CCc1ccc(-n2c(=S)sc3c(=O)[nH]c(SCC4OCCO4)nc32)cc1	-1.52
O=C(O)C1Nc2c(I)cccc2C2C=CCC12 (stereo not drawn)	-8.09*
O=c1c(N2CCC3(CC2)OCCO3)csc2ccccc12	-1.67
CCc1ccc(NS(=O)(=O)c2ccc3[nH]cc(C(=O)N(CC)CC)c(=O)c3c2)cc1	-0.21
CN(C)/C=C1\CCCc2ccccc2C1=O	-4.12*
O=c1c(Oc2ccccc2F)coc2cc(O)ccc12	0.505
SMILES	Ba CapD inh
N#COc1ccc(Oc2ccc(OC#N)cc2)cc1	-4.94*
O=C(O)CC1(CC(=O)N2CCN(C(c3ccccc3)c3ccc(Cl)cc3)CC2)CCCC1 (stereo not drawn)	0.255
CCN1CCN(C(c2cccs2)C(C)NC(=O)Cc2cccs2)CC1 (stereo not drawn)	0.175
N#Cc1ccc(-c2ccc(F)cc2)nc1Oc1cccc(Cl)c1Cl	0.42
CCO/C=C1/SC(=S)N(CCc2ccc(Cl)cc2)C1=O	-2.1
CC(=O)n1c(=S)[nH]c2ccccc21	-5.21*
N#C/C(=C\c1ccco1)C(=O)C1CC1	-4.28*
CC(O)(CS(=O)(=O)Cc1ccc(Cl)cc1)C(=O)Nc1ccc(Cl)cc1 (stereo not drawn)	0
O=C1NC(=S)N(c2ccc(Br)cc2)C(=O)/C1=C/c1cccn1-c1ccccc1	-0.31
COc1cc(CN2CCN(CCOC(=O)NNC(=O)CSc3ncnc4c(C)csc34)CC2)cc2c1OCO2	-0.275
CC1=NN(c2ccc(C(=O)N3CCC(Cc4ccccc4)CC3)cc2)C(=O)C1	-0.41
CCOC(=O)C1=C(C)N=c2s/c(=C\c3ccc(C)c(OC)c3)c(=O)n2C1c1cc(OC)ccc1OC (stereo not drawn)	0.345
CC(C)NC(=S)N/N=C/c1ccco1	-4.04*
CCc1nc(C)ccc1OCC(N)=O	0.37
COc1cc(OC)cc(-c2nc3ccccc3c(=O)n2NC(=O)COc2ccc(Cl)cc2Cl)c1	-0.46
Cc1ccc(N2C(=O)NC(=O)/C(=C\c3cc(C)n(-c4cc(C(=O)O)cc(C(=O)O)c4)c3C)C2=O)cc1	-1.14
COc1cc2c(cc1OC)C1=C(C#N)CCC(=NC(=O)c3ccccc3F)N1CC2	-1.94
COc1ccc(C2CC(=O)C3=C(C2)Nc2ccccc2NC3c2coc3ccc(Cl)cc3c2=O)cc1OC (stereo not drawn)	0.755
O=C1/C(=C/c2cc([N+](=O)[O-])cc(Br)c2O)SC(=S)N1c1ccc([N+](=O)[O-])cc1	-0.13
CC1CCCCN1C(=O)/C=C/c1ccccc1 (stereo not drawn)	-0.02
CN1/C(=C\C=Nc2cccc(C(=O)O)c2)C(C)(C)c2ccccc21	-0.355
FC(F)(F)Oc1ccc(NCn2nnc3cc(Cl)ccc32)cc1	0.035
COc1ccc([C@@H]2[C@@H](C(=O)c3ccc(C)cc3C)N3c4ccccc4C=C[C@@H]3C2(C#N)C#N)cc1OC	-0.02
O=C(NCc1ccc2c(c1)OCO2)C(F)(F)F	-0.355
CC1CC(C)CN(C(=O)COC(=O)/C=C/c2ccco2)C1 (stereo not drawn)	-1.69
SMILES	Ba CapD inh
CCN(CC)C(=O)CCCN1C(=O)/C(=C/c2ccc(OC)cc2)SC1=S	0.355
CCC(C)OC(=O)C1=C(C)NC2=C(C(=O)CC(c3ccc(OC)cc3)C2)C1c1ccc(OC(C)=O)cc1 (stereo not drawn)	5.12
O=C(ON1C(=O)CCC1=O)c1ccccc1Cl	-0.13
O=C(c1ccccc1)N1c2ccccc2N=C(c2ccc(Br)cc2)CC1c1ccccc1 (stereo not drawn)	-0.175
N#C/C(=C\c1ccc(SCc2ccc(Cl)cc2)o1)C(=O)NCc1ccco1	-1.91
CS(=O)(=O)c1cnc(-c2ccc(O)cc2)nc1-c1ccc(Cl)cc1	-0.625
CCOc1ccc(C2C(C#N)=C(C(=C=[N-])C#N)NC(O)(C3CC3)C2[n+]2ccc(C)cc2)cc1 (stereo not drawn)	0.885
CC(=O)n1c(=O)c2ccccc2c(=O)n1-c1ccccc1	-4.74*
CCOC(=O)CC1=C(C(=O)OCC)C(c2ccccc2F)C(C#N)=C(N)O1 (stereo not drawn)	0.2
CN(C)C(=O)/C(=C/C=C/c1ccccc1)NC(=O)c1ccccc1	-3.1
O=C1/C(=C\O)CCc2occc21	-8.14*
